Measurements as given in article PMC13494018.

B1: design_598_15ab41e9-cad4-4381-8935-81f74b313fe8_1028_dldesign_0_cycle1_af2pred (protein)
chain: SDEKLAAEASQVGLELKAEVKAGNANPEIKEKLSKEALEKAEKAVKEFEKKSPAAGKVAKEMLKKIKEAAKE
B2: design_598_15ab41e9-cad4-4381-8935-81f74b313fe8_887_dldesign_0_cycle1_af2pred (protein)
chain: GEEKSRAAAEALRAATRAVRAAAATAAAADPATAAAVRAAWAAAVKADDLADAEAALRAAAAAATDPATRALLNAAADAYATIAAIA
B3: design_598_15ab41e9-cad4-4381-8935-81f74b313fe8_1370_dldesign_0_cycle1_af2pred (protein)
chain: AEFAVKILETLAERVPPEYAVVAREAAEIVKEKGAEGAREAARLVREAAERNPELPEEHRKAMLNAARVLEILAEAE
B4: design_598_15ab41e9-cad4-4381-8935-81f74b313fe8_1188_dldesign_0_cycle1_af2pred (protein)
chain: KEEEEKKKEEEWKKKADAEAAIEQGKNALEAAKKDPSKAKEAAKVAKKLAKRAPEAKEELEKIAKEAEAIGKA
B5: design_598_15ab41e9-cad4-4381-8935-81f74b313fe8_1419_dldesign_0_cycle1_af2pred (protein)
chain: DIAKVTQQAQEELTEYAFKVPELKEEFDAARKESVKLGKEGASTSPEAAEKASKEIKKITEEMKKKAEEAL
B6: design_598_15ab41e9-cad4-4381-8935-81f74b313fe8_1361_dldesign_0_cycle1_af2pred (protein)
chain: DETKKALAEMSELRHQLDAEAKWYEKHAKESEKYKEAAKEAKEGADYAKKALKKAKEGTPEEALKAAKEALEELKKKEEKVEKLFKEA
B7: design_598_15ab41e9-cad4-4381-8935-81f74b313fe8_273_dldesign_0_cycle1_af2pred (protein)
chain: SMAKKIEEGKKLAEELREAVRTAQAIGARLDALVAADPSVAPLATEIRAKASEAIFKIADGKEEEGKALMEEATALAAAAEAAAAAAA
B8: design_598_15ab41e9-cad4-4381-8935-81f74b313fe8_1538_dldesign_0_cycle1_af2pred (protein)
chain: KEEAKKKVEEARKLVEEAKKLIEKGEYEKGLKLAEEAAELAHKTSVKYGAGEAEKVYKEASKVISLAWAKLAEAKK
B9: design_598_15ab41e9-cad4-4381-8935-81f74b313fe8_1042_dldesign_0_cycle1_af2pred (protein)
chain: NLEELIKKAIKAAEKGDAKGAVTYVMDAGAEAGDMKLAVEVGRKIQELLATDPAAGKAASAALIKEAGKKFL
B10: design_598_15ab41e9-cad4-4381-8935-81f74b313fe8_1476_dldesign_0_cycle1_af2pred (protein)
chain: SEEKKKEEEKKVKEAEKLAKKAKEAAKKGDVKTAKEYYEKAKKIAKEVKKEGSKELATKAANAAQEAYQAYREAEAKA
B11: design_598_15ab41e9-cad4-4381-8935-81f74b313fe8_790_dldesign_0_cycle1_af2pred (protein)
chain: MEKEAEKFAEEGKKKVEELKKKLEENKDNAEKNEELAKKARELAKEFEEEGKKAPEEMRKKLAEIAQEAREVAAEAKGLAIIAKEK
B12: design_598_15ab41e9-cad4-4381-8935-81f74b313fe8_686_dldesign_0_cycle1_af2pred (protein)
chain: SPTEMQEALTDADGYAVLAKNAGIEEVAKKAKEAAKKIKELIKQARADPSKAPELAKKAKELAKEAEKEFEKAKKEFE
B13: design_598_15ab41e9-cad4-4381-8935-81f74b313fe8_801_dldesign_0_cycle1_af2pred (protein)
chain: AEKEKKIEELEAKAKEYEAKGKAAEAAGDYKTAAEYYEKAADAYLEMAKVDPEKAEEYIKKAQELYRKSIQYEAKASAA
B14: design_598_15ab41e9-cad4-4381-8935-81f74b313fe8_1412_dldesign_0_cycle1_af2pred (protein)
chain: DSPAMQLNEALTDAKYAADKIKEVDPSLAPEAQALYDKVKALLEKARKGDAATVAAAAKEAKALAEQAEKLLKQAKERAKKA
B15: design_598_15ab41e9-cad4-4381-8935-81f74b313fe8_1154_dldesign_0_cycle1_af2pred (protein)
chain: EKAKKAAEYSSEAAKHAIKAAKLLKEAGAPQEVLNLLQEAIVNMDKAAEYYAAAMEAAKKNPELGPEIQAELKKAEEHTKKANELL
B16: design_598_15ab41e9-cad4-4381-8935-81f74b313fe8_1263_dldesign_0_cycle1_af2pred (protein)
chain: GMEEIEKRNEEVKKKAEELKKQVEKAEKLAEKGDPEGKKLAEETKKKAIELAKSNPEAEPEVKTEITEIAVEAQGIEHLMKIK
B17: design_598_15ab41e9-cad4-4381-8935-81f74b313fe8_231_dldesign_0_cycle1_af2pred (protein)
chain: AEAELARAREVAKRVAEKLREAAKEAEKIDPEVAEKGRKVAEAAEAATAGTVEEIAAATQEARQALAEAEFLVKK
B18: design_598_15ab41e9-cad4-4381-8935-81f74b313fe8_1360_dldesign_0_cycle1_af2pred (protein)
chain: DPAQAAFTAKAKERAEQLKALAKEFPEEAEKLTKLAEEGLKLAAGDAETQKKAAEKLQEAYELAAEARAKKA
B19: design_598_15ab41e9-cad4-4381-8935-81f74b313fe8_1446_dldesign_0_cycle1_af2pred (protein)
chain: IDSKKASELIREAVRNAQKAGEIAKSLPNGEEIKKRVAEALLLAIDPETAEEGIKLLEELAKEAEELNPEAGKHIKEAAEHLKKFAEL

Molecular target: VTCN1, Q7Z7D3
Sequence (Q7Z7D3 whole entry): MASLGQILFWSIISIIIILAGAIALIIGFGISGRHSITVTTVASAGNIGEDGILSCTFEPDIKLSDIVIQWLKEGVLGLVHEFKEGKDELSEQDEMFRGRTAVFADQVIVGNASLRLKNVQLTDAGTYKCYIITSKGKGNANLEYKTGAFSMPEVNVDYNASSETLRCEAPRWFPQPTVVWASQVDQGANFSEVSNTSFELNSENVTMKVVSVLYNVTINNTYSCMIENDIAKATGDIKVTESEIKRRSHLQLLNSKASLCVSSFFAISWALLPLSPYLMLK

Binding in a display sort, inactive:
B1 not found, B2 not found, B3 not found, B4 not found, B5 not found, B6 not found, B7 not found, B8 not found, B9 not found, B10 not found, B11 not found, B12 not found, B13 not found, B14 not found, B15 not found, B16 not found, B17 not found, B18 not found, B19 not found
